Screening results from PubChem BioAssay.
This is a sample that favours compounds with a hit; in the whole collection about 0.24% have one here.
mcGAS inh: inhibitors of mouse cGAS | Q8C6L5 | recombinant cGAS, Kinase-Glo ATP depletion luminescence | inhibition, % at 12.5 µM | 160,000 tested, 0.15% active | AID 1259399;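 also: 0% = negative control wells and 100% = reference inhibitor with no enzyme activity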
NPYLR7 agonist: mosquito NPYLR7 agonism; activation, % at 10 µM; 270,000 tested, 0.15% active; HEK293T NPYLR7/Galpha15, GCaMP6s calcium fluorescence; AID 1259423; in the data active = activation above about 40%;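 also: 0% = vehicle and 100% = reference agonist at the receptor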
hcGAS lum: inhibitors of human cGAS; Q8N884; recombinant h-cGAS, ATP depletion, Kinase-Glo luminescence; inhibition, % at 12.5 µM; 290,000 tested, 0.081% active;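 also: 0% = vehicle reaction and 100% = reaction without DNA for no activity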
Target sequence (Q8N884 whole entry, looked up): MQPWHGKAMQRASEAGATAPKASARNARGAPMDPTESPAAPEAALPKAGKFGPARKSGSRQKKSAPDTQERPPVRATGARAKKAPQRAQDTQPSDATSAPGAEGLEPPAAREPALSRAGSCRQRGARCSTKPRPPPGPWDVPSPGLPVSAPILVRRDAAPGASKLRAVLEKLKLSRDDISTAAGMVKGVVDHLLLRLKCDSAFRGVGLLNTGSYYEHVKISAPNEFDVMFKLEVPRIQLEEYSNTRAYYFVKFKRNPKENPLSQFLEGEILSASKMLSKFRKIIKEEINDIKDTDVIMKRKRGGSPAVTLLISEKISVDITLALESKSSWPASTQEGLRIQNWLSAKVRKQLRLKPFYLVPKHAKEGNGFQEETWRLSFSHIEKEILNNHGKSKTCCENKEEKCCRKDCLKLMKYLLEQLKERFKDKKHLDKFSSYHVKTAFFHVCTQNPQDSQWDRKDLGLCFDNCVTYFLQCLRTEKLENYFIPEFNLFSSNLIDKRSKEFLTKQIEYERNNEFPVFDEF
* = called active by the depositor; . = not tested or not shown; ! = not active in a repeat. Rule as the data show it, unless noted: active = inhibition above about 40%; inactive = the rest.

SMILES	mcGAS inh	NPYLR7 agonist	hcGAS lum
O=C(CCc1nc2ccccc2[nH]c1=O)OCc1c(F)cccc1Cl	.	2	-5
Cc1cc(-c2ccccc2)cc2c3ccccc3c3ccccc3[n+]12	27	-6	41*
O=S(=O)(Cc1cn2ccccc2n1)Cc1ccccc1C(F)(F)F	.	1	5
COc1ccc(CCNC(=O)c2ccccc2N2CCC(NC(=O)c3ccco3)CC2)cc1OC	78*	-5	-3
O=C(Nc1ccc(Cl)cn1)c1[nH]ncc1[N+](=O)[O-]	.	1	60*
O=C1CC(c2ccncc2Cl)c2cnn(Cc3ccco3)c2N1 (centres undefined)	.	-2	3
NC(=O)C1CCN(C(=O)c2csc(CSc3nnc(-c4cccnc4)n3-c3cccc(C(F)(F)F)c3)n2)CC1	-4	12	0
CCCCN1C(=O)NC(NS(=O)(=O)c2ccc(N)cc2)(C(F)(F)F)C1=O (centres undefined)	-8	0	-14
O=C(Nc1ccc(Br)cc1F)c1c(O)c2ccccc2[nH]c1=O	-4	10	-1
CC(C)C1CN(Cc2nccn2C)CCC(=O)N1Cc1ccc(F)cc1 (centres undefined)	-12	.	-9
Cc1ccc(C(=O)Nc2ccc(S(=O)(=O)O)c3cc(S(=O)(=O)O)cc(S(=O)(=O)O)c23)cc1NC(=O)c1cccc(NC(=O)Nc2cccc(C(=O)Nc3cc(C(=O)Nc4ccc(S(=O)(=O)O)c5cc(S(=O)(=O)O)cc(S(=O)(=O)O)c45)ccc3C)c2)c1	80*	-1	80*
CC1CCCCC1OCCNC(=O)C1(c2ccc(F)cc2)CCC1 (centres undefined)	.	55*	-3
CCOC(=O)N1CCN(/C=C(\C#N)c2nc3ccccc3s2)CC1	-1	-9	1
CC(C)(O/N=C(/C(=O)N[C@@H]1C(=O)N2C(C(=O)O)=C(C[n+]3ccccc3)CS[C@H]12)c1csc(N)n1)C(=O)O	.	12	-5
Cn1c(Cc2cccs2)nn(CN2CCC(c3ccc(O)cc3)CC2)c1=S	.	2	2
C#CCOCC(O)CN(Cc1ccccc1C)C1CC1 (centres undefined)	-2	16	-4
O=C(Nc1cccnc1N1CCN(C(=O)CCCOc2ccccc2)CC1)c1ccc2c(c1)OCO2	-5	-4	-1
O=C1NC(=S)NC(=O)C1=Cc1ccc(-c2cc([N+](=O)[O-])ccc2O)o1	42*	-16	51*
CN(CCNC1CCN(c2ccc(F)cc2)C1)S(C)(=O)=O (centres undefined)	.	-4	2
Cc1ccc(N2C(=O)NC(=O)/C(=C\c3ccc(N(C)C)o3)C2=O)cc1	-8	5	-3
O=C(O)C(Cc1ccccc1)N1C(=O)/C(=C/c2ccc([N+](=O)[O-])cc2)SC1=S (centres undefined)	54*	6	2
N#CC(=Cc1ccc(C=C(C#N)c2nnc3n2CCCCC3)cc1)c1nnc2n1CCCCC2	.	2	-3
CNc1nc2cnc(-c3ccc(OC)c(OC)c3)cc2n1Cc1ccccc1	-7	32	-5
COc1ccc(C(=O)O)cc1NCc1ccc(C)s1	.	5	3
COc1cc(NC(=O)c2ccco2)c(OC)cc1Cl	.	24	-11
SMILES	mcGAS inh	NPYLR7 agonist	hcGAS lum
N#Cc1cccc(C(=O)N2CCN(C(c3ccc(F)cc3)c3ccc(F)cc3)CC2)c1	-7	20	-7
Cn1ncc2c(N3CCCCC3)nc(N(CCO)Cc3ccccc3)nc21	-8	1	-6
Nc1c(S(=O)(=O)O)cc(Nc2ccc(Nc3nc(Cl)nc(Nc4ccc(S(=O)(=O)O)cc4)n3)c(S(=O)(=O)O)c2)c2c1C(=O)c1ccccc1C2=O	67*	0	35
COc1cc(Br)c(O)c(/C=N\n2c(C)n[nH]c2=S)c1	.	134*	10
CC(=O)OCC(=O)[C@H]1CCC2C3CCC4=CC(=O)CC[C@]4(C)C3CC[C@@]21C (some centres undefined)	.	-1	-3
Cc1ccc(-c2nc(N3CCc4ccccc4C3)c3ccccc3n2)cc1	-3	1	-1
S=c1[nH]nc(-c2sc3ccccc3c2Cl)o1	47*	0	50*!
O=C(O[C@@H]1Cc2c(O)cc(O)cc2O[C@@H]1c1cc(O)c(O)c(O)c1)c1cc(O)c(O)c(O)c1	.	-10	73*!
Cn1c(C(C#N)=Cc2c(F)c(F)c(F)c(F)c2F)nc2ccccc21	.	142*	0
CCOCCCN1COc2ccc3c(c2C1)O/C(=C\c1cccc(OC)c1OC)C3=O	-6	22	-3
O=c1ccccn1Cc1nc(-c2cc(Br)cs2)no1	-16	16	-7
CC(C)CCCC1CN(C(=O)CCn2cccn2)CCO1 (centres undefined)	.	-1	1
Cc1cccc(NC(=O)c2n[nH]c([N+](=O)[O-])c2Br)c1C	-3	-1	0
N#Cc1c(N)oc2c3c(c(O)cc12)C(=O)c1ccccc1C3=O	.	2	48*
O=c1c2cc3c(=O)n(-c4ncn[nH]4)ccc3nc2ccn1-c1ccccn1	.	-11	-10
Cc1nc2ccc(N)cc2s1	1	1	5
COc1cc([N+](=O)[O-])ccc1-c1ccc(/C=C2/NC(=S)NC2=O)o1	-1	1	-3
Cc1cc(F)ccc1CCNC(=O)Nc1c(C)noc1C	.	0	-5
